PubChem BioAssay (NCATS)
Records with an inconclusive call do not appear. Values without a mark were called inactive. Calls follow the shape of the dose curve; as a rule, active = well fitted cell-killing curve with a large enough effect; inconclusive = small, poorly fitted or top-dose-only effect; inactive = no such curve, though single readings can be large or run the other way.

Assay: qHTS of pediatric cancer cell lines to identify multiple opportunities for drug repurposing: Primary screen for Rh30 cells (AID 1347107); also: nearly all actives have a fitted effect of over 75% in size
Conditions: Rh30 rhabdomyosarcoma viability, CellTiter-Glo luminescence, 48 h; series mostly up to 46 µM; activity change, negative = cytotoxic: at the top concentration
How it was run: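 Cells (500-1,000/well) rested 5 h, then received compounds for 48 h; metabolically active cells were measured by CellTiter-Glo luminescence. Final concentrations spanned up to 46 µM (MIPE, 11-point) or 0.59 nM-46 µM (NPC, 8-point) in primary screens, 11-point in follow-ups.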
% is scaled to controls: 0 for no effect and ±100 for the full control effect.

Row | SMILES | activity change, negative = cytotoxic [%]
1 | Cn1c(=O)c2[nH]c(Br)nc2n(C)c1=O | 10.8
2 | C=CCN1CCc2nc(N)sc2CC1 | 27
3 | Cl/C(=C\n1cncn1)c1ccc(Cl)cc1Cl | 17.9
4 | Cc1nc(-c2ccc(Cl)cc2)oc1COC(C)(C)C(=O)O | 19.2
5 | CCC(C(=O)OCCOCCN(CC)CC)c1ccccc1 (stereo not given) | -0.467
6 | OC[C@H]1O[C@@H]2O[C@H]3[C@H](O)[C@@H](O)[C@@H](O[C@H]4[C@H](O)[C@@H](O)[C@@H](O[C@H]5[C@H](O)[C@@H](O)[C@@H](O[C@H]6[C@H](O)[C@@H](O)[C@@H](O[C@H]7[C@H](O)[C@@H](O)[C@@H](O[C@H]8[C@H](O)[C@@H](O)[C@@H](O[C@H]1[C@H](O)[C@H]2O)O[C@@H]8CO)O[C@@H]7CO)O[C@@H]6CO)O[C@@H]5CO)O[C@@H]4CO)O[C@@H]3CO | 4.57
7 | OC1C(O)C(O)C(O)C(O)C1O (stereo not given) | 7.78
8 | CCOC(=O)[C@H](CCc1ccccc1)N[C@@H](C)C(=O)N1[C@H](C(=O)O)C[C@@H]2CCC[C@@H]21 | 8.29
9 | CC(=O)NO | 18.1
10 | CCCCCCCCCCCCCCCCO | 10.1
11 | CC[N+](C)(CC)CCOC(=O)C(O)(c1ccccc1)C1CCCCC1 (stereo not given) | 26
12 | COc1ccc(-c2cc(C(F)F)nn2-c2ccc(S(N)(=O)=O)cc2)cc1F | 23.5
13 | Cc1cccc(C)c1NC(=O)c1ccccc1C(=O)O | 23.9
14 | Cc1c(-c2ccccc2)oc2c(C(=O)OCCN3CCCCC3)cccc2c1=O | 12.7
15 | CC(=O)Nc1ccc(S(=O)(=O)Nc2ccc([N+](=O)[O-])cc2)cc1 | 17.1
